Test results taken from article PMC7862700, “An all-to-all approach to the identification of sequence-specific readers for epigenetic DNA modifications on cytosine”.

Experiments:
Assay in all cases: DAPPL (digital affinity profiling via proximity ligation, sequencing); 10 mM Tris-HCl pH 7.5, 50 mM NaCl, 1 mM DTT, 4% glycerol, room temperature, 30 min; GST-TFs on glutathione beads, 16-mer random dsDNA library, 0.1% formaldehyde crosslink after washing; high values mean tight binding
FEV = target: T1, FEV (Homo sapiens, UniProt Q99581 1-238); settings: protein: recombinant; tags: N-terminal GST; dsDNA, one strand shown
T1 sequence: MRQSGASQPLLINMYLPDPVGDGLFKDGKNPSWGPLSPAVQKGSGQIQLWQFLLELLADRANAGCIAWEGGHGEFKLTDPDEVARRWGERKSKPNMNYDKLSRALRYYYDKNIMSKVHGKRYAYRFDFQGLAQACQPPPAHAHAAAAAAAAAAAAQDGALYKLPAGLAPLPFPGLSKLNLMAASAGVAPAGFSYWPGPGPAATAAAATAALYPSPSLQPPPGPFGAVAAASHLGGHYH
Outline: (§1)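 Sequencing on an Illumina NextSeq500 followed washing, crosslinking with 0.1% formaldehyde, proximity ligation (BsaI/T4 ligase, 1 h, 37 °C) and PCR amplification of pools that had been incubated for 30 min at room temperature with 200 nmole of a random double-stranded 16-mer DNA library in Tris/NaCl/DTT/glycerol buffer. Each pool held DNA-barcoded human transcription factors, expressed in yeast as GST fusions and captured on glutathione beads, plus a tag-only sample. Binding signal is a hexamer's read frequency for a factor divided by its frequency in the tag-only sample.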

ETV5 = ETV5 (Homo sapiens, UniProt P41161 1-510); settings: protein: recombinant; tags: N-terminal GST; dsDNA, one strand shown
Outline: as §1

HSF1 = HSF1 (Homo sapiens, UniProt Q00613 1-529); settings: protein: recombinant; tags: N-terminal GST; chain copies: 3; dsDNA, one strand shown
Outline: as §1

SPIC = target: T2, SPIC (Homo sapiens, UniProt Q8N5J4 1-248); settings: protein: recombinant; tags: N-terminal GST; dsDNA, one strand shown
T2 sequence: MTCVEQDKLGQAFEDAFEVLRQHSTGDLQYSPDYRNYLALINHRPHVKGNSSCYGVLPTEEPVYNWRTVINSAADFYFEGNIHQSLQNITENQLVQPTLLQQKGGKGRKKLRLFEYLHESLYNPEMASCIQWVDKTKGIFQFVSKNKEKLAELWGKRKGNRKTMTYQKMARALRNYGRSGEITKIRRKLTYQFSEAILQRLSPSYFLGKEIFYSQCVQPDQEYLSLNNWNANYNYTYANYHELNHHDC
Outline: as §1

ELF4 = ELF4 (Homo sapiens, UniProt Q99607 1-663); settings: protein: recombinant; tags: N-terminal GST; dsDNA, one strand shown
Outline: as §1

ELK4 = target: T3, ELK4 (Homo sapiens, UniProt P28324-2 1-405); settings: protein: recombinant; tags: N-terminal GST; dsDNA, one strand shown
T3 sequence: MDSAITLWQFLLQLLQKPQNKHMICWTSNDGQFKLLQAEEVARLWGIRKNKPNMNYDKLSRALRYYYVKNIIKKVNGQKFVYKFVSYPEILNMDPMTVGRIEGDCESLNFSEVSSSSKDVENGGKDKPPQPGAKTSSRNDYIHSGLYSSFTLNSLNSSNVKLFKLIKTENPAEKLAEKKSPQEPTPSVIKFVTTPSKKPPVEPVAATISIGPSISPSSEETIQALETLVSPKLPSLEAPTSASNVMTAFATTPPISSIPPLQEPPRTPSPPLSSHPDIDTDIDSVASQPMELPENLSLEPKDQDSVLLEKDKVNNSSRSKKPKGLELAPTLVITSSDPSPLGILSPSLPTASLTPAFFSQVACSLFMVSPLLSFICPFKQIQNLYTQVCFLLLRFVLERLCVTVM
Outline: as §1

ETV2 = target: T4, ETV2 (Homo sapiens, UniProt O00321 1-342); settings: protein: recombinant; tags: N-terminal GST; dsDNA, one strand shown
T4 sequence: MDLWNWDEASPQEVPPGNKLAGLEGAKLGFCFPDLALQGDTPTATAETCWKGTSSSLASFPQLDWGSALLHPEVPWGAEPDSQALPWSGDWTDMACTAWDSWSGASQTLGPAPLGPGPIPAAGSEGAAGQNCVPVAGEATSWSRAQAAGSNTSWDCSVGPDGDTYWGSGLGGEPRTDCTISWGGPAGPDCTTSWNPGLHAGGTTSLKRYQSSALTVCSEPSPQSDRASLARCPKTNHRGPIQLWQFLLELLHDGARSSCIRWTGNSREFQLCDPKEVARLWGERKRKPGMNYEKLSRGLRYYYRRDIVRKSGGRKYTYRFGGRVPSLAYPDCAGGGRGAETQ
Outline: as §1

ELF3 = target: T5, ELF3 (Homo sapiens, UniProt P78545 1-371); settings: protein: recombinant; tags: N-terminal GST; dsDNA, one strand shown
T5 sequence: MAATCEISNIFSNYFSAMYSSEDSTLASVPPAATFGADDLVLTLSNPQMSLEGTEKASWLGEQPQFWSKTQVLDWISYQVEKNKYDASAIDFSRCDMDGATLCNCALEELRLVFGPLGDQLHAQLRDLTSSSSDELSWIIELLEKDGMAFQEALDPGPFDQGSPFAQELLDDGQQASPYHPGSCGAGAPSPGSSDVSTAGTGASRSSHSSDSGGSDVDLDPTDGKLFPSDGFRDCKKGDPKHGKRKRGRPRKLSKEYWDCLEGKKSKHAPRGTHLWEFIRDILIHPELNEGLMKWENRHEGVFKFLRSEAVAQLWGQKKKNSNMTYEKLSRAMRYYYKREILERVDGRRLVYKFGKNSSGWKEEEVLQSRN
Outline: as §1

CRX = CRX (Homo sapiens, UniProt O43186 1-299); settings: protein: recombinant; tags: N-terminal GST; dsDNA, one strand shown
Outline: as §1

ETV1 = ETV1 (Homo sapiens, UniProt P50549 1-477); settings: protein: recombinant; tags: N-terminal GST; dsDNA, one strand shown
Outline: as §1

Chain of ELF4 (Q99607 whole entry): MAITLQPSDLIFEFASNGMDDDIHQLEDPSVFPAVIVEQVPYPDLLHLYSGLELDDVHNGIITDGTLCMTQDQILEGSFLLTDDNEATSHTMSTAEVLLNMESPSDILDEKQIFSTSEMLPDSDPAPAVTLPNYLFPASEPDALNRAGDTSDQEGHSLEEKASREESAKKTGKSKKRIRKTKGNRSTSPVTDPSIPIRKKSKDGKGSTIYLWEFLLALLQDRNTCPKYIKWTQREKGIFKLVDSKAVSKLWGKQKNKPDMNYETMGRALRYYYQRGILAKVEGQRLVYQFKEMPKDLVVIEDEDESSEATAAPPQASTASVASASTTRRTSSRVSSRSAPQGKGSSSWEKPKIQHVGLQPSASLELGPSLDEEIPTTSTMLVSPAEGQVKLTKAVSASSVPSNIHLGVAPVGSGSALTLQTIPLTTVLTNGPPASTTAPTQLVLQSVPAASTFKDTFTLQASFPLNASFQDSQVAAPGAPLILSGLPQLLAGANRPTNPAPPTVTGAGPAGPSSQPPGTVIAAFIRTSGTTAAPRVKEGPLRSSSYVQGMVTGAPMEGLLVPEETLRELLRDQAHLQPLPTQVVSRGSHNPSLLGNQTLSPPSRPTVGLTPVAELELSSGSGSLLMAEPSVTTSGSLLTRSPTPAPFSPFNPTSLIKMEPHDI
Chain of HSF1 (Q00613 whole entry): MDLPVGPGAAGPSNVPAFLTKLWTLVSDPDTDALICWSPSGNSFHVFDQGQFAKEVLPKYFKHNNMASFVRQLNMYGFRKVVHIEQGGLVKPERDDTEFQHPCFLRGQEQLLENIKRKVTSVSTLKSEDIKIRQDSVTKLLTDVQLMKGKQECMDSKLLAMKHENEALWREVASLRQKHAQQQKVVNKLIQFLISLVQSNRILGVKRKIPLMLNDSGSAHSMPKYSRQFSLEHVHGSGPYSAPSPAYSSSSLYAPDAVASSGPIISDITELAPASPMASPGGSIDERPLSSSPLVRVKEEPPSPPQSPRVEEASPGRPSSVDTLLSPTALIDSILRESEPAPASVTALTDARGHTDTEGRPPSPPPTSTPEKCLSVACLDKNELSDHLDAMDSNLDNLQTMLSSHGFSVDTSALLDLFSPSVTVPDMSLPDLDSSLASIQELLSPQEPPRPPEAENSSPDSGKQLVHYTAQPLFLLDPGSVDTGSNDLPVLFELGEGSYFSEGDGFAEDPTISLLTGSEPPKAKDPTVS
Chain of ETV1 (P50549 whole entry): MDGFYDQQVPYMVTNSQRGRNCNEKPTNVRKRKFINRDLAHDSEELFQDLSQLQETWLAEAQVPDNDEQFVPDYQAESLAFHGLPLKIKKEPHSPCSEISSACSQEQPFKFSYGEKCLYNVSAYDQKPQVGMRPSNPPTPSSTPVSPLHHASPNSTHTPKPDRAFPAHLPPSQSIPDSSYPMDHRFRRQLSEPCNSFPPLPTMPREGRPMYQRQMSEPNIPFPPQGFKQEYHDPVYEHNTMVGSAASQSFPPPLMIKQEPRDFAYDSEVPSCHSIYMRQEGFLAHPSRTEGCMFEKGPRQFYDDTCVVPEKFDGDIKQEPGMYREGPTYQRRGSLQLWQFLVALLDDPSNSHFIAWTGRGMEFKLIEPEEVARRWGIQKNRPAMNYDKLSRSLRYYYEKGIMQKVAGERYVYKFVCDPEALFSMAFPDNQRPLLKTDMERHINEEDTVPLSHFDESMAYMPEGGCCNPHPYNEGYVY
Chain of CRX (O43186 whole entry): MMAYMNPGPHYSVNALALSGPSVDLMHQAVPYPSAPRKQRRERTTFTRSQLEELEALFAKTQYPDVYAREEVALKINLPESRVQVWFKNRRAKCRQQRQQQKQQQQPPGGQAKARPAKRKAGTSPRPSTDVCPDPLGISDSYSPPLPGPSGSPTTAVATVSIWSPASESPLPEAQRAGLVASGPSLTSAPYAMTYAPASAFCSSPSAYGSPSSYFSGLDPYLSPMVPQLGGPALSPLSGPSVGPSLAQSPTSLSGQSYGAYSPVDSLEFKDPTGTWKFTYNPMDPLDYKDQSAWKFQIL
Chain of ETV5 (P41161 whole entry): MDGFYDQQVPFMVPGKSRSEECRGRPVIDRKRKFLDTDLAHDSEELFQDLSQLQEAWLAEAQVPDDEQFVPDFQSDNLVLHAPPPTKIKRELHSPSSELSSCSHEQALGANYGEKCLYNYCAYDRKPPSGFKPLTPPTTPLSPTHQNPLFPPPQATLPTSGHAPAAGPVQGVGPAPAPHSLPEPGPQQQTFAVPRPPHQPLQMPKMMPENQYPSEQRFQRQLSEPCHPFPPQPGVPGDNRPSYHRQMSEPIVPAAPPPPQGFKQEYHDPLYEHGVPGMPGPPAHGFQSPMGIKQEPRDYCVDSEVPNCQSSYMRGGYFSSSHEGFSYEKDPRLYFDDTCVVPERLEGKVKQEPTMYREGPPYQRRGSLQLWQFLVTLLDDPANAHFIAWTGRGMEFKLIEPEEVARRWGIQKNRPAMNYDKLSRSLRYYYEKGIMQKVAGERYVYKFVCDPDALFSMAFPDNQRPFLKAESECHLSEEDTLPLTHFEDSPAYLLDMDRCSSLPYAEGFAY

## GCTAAT
FEV
  binding signal: 1.18 fold enrichment (6-mer frequency, TF over GST control)
ETV5
  binding signal: 1.11 fold enrichment (6-mer frequency, TF over GST control)
HSF1
  binding signal: 1.72 fold enrichment (6-mer frequency, TF over GST control)
SPIC
  binding signal: 1.23 fold enrichment (6-mer frequency, TF over GST control)
ELF4
  binding signal: 1.27 fold enrichment (6-mer frequency, TF over GST control)
ELK4
  binding signal: 1.22 fold enrichment (6-mer frequency, TF over GST control)
ETV2
  binding signal: 1.24 fold enrichment (6-mer frequency, TF over GST control)
ELF3
  binding signal: 1.22 fold enrichment (6-mer frequency, TF over GST control)
CRX
  binding signal: 2.56 fold enrichment (6-mer frequency, TF over GST control)
ETV1
  binding signal: 1.14 fold enrichment (6-mer frequency, TF over GST control)

## CCTCCA
FEV
  binding signal: 1.31 fold enrichment (6-mer frequency, TF over GST control)
ETV5
  binding signal: 1.34 fold enrichment (6-mer frequency, TF over GST control)
HSF1
  binding signal: 1.29 fold enrichment (6-mer frequency, TF over GST control)
SPIC
  binding signal: 1.34 fold enrichment (6-mer frequency, TF over GST control)
ELF4
  binding signal: 1.38 fold enrichment (6-mer frequency, TF over GST control)
ELK4
  binding signal: 1.47 fold enrichment (6-mer frequency, TF over GST control)
ETV2
  binding signal: 1.43 fold enrichment (6-mer frequency, TF over GST control)
ELF3
  binding signal: 1.02 fold enrichment (6-mer frequency, TF over GST control)
CRX
  binding signal: 1.12 fold enrichment (6-mer frequency, TF over GST control)
ETV1
  binding signal: 1.36 fold enrichment (6-mer frequency, TF over GST control)

## CTTCGC
FEV
  binding signal: 1.41 fold enrichment (6-mer frequency, TF over GST control)
ETV5
  binding signal: 1.31 fold enrichment (6-mer frequency, TF over GST control)
HSF1
  binding signal: 1.63 fold enrichment (6-mer frequency, TF over GST control)
SPIC
  binding signal: 1.18 fold enrichment (6-mer frequency, TF over GST control)
ELF4
  binding signal: 1.45 fold enrichment (6-mer frequency, TF over GST control)
ELK4
  binding signal: 1.32 fold enrichment (6-mer frequency, TF over GST control)
ETV2
  binding signal: 1.62 fold enrichment (6-mer frequency, TF over GST control)
ELF3
  binding signal: 1.37 fold enrichment (6-mer frequency, TF over GST control)
CRX
  binding signal: 1.24 fold enrichment (6-mer frequency, TF over GST control)
ETV1
  binding signal: 1.52 fold enrichment (6-mer frequency, TF over GST control)

## ACCTAA
FEV
  binding signal: 1.12 fold enrichment (6-mer frequency, TF over GST control)
ETV5
  binding signal: 1.22 fold enrichment (6-mer frequency, TF over GST control)
HSF1
  binding signal: 1.21 fold enrichment (6-mer frequency, TF over GST control)
SPIC
  binding signal: 1.21 fold enrichment (6-mer frequency, TF over GST control)
ELF4
  binding signal: 1.27 fold enrichment (6-mer frequency, TF over GST control)
ELK4
  binding signal: 1.13 fold enrichment (6-mer frequency, TF over GST control)
ETV2
  binding signal: 1.17 fold enrichment (6-mer frequency, TF over GST control)
ELF3
  binding signal: 1.2 fold enrichment (6-mer frequency, TF over GST control)
CRX
  binding signal: 1.57 fold enrichment (6-mer frequency, TF over GST control)
ETV1
  binding signal: 1.18 fold enrichment (6-mer frequency, TF over GST control)

## CTGTAT
FEV
  binding signal: 1.34 fold enrichment (6-mer frequency, TF over GST control)
ETV5
  binding signal: 1.35 fold enrichment (6-mer frequency, TF over GST control)
HSF1
  binding signal: 1.18 fold enrichment (6-mer frequency, TF over GST control)
SPIC
  binding signal: 1.51 fold enrichment (6-mer frequency, TF over GST control)
ELF4
  binding signal: 1.22 fold enrichment (6-mer frequency, TF over GST control)
ELK4
  binding signal: 1.29 fold enrichment (6-mer frequency, TF over GST control)
ETV2
  binding signal: 1.25 fold enrichment (6-mer frequency, TF over GST control)
ELF3
  binding signal: 1.13 fold enrichment (6-mer frequency, TF over GST control)
CRX
  binding signal: 1.17 fold enrichment (6-mer frequency, TF over GST control)
ETV1
  binding signal: 1.39 fold enrichment (6-mer frequency, TF over GST control)

## GCACTA
FEV
  binding signal: 1.19 fold enrichment (6-mer frequency, TF over GST control)
ETV5
  binding signal: 1.13 fold enrichment (6-mer frequency, TF over GST control)
HSF1
  binding signal: 1.11 fold enrichment (6-mer frequency, TF over GST control)
SPIC
  binding signal: 1.12 fold enrichment (6-mer frequency, TF over GST control)
ELF4
  binding signal: 1.27 fold enrichment (6-mer frequency, TF over GST control)
ELK4
  binding signal: 1.13 fold enrichment (6-mer frequency, TF over GST control)
ETV2
  binding signal: 1.22 fold enrichment (6-mer frequency, TF over GST control)
ELF3
  binding signal: 1.29 fold enrichment (6-mer frequency, TF over GST control)
CRX
  binding signal: 1.17 fold enrichment (6-mer frequency, TF over GST control)
ETV1
  binding signal: 1.15 fold enrichment (6-mer frequency, TF over GST control)

## GAAAAT
FEV
  binding signal: 1.07 fold enrichment (6-mer frequency, TF over GST control)
ETV5
  binding signal: 1.16 fold enrichment (6-mer frequency, TF over GST control)
HSF1
  binding signal: 1.49 fold enrichment (6-mer frequency, TF over GST control)
SPIC
  binding signal: 1.09 fold enrichment (6-mer frequency, TF over GST control)
ELF4
  binding signal: 1.14 fold enrichment (6-mer frequency, TF over GST control)
ELK4
  binding signal: 1.01 fold enrichment (6-mer frequency, TF over GST control)
ETV2
  binding signal: 1.17 fold enrichment (6-mer frequency, TF over GST control)
ELF3
  binding signal: 1.09 fold enrichment (6-mer frequency, TF over GST control)
CRX
  binding signal: 1.2 fold enrichment (6-mer frequency, TF over GST control)
ETV1
  binding signal: 1.02 fold enrichment (6-mer frequency, TF over GST control)

## CGAACC
FEV
  binding signal: 1.24 fold enrichment (6-mer frequency, TF over GST control)
ETV5
  binding signal: 1.21 fold enrichment (6-mer frequency, TF over GST control)
HSF1
  binding signal: 1.47 fold enrichment (6-mer frequency, TF over GST control)
SPIC
  binding signal: 1.23 fold enrichment (6-mer frequency, TF over GST control)
ELF4
  binding signal: 1.26 fold enrichment (6-mer frequency, TF over GST control)
ELK4
  binding signal: 1.26 fold enrichment (6-mer frequency, TF over GST control)
ETV2
  binding signal: 1.2 fold enrichment (6-mer frequency, TF over GST control)
ELF3
  binding signal: 1.24 fold enrichment (6-mer frequency, TF over GST control)
CRX
  binding signal: 1.02 fold enrichment (6-mer frequency, TF over GST control)
ETV1
  binding signal: 1.13 fold enrichment (6-mer frequency, TF over GST control)
